Records with an inconclusive call do not appear. The source made the active and inactive calls. Calls follow the shape of the dose curve; as a rule, active = well fitted inhibition curve with a large enough effect; inconclusive = small, poorly fitted or top-dose-only effect; inactive = flat fitted curve, though single readings scatter.
What was measured:
HaCat [1] = assay: Cytotoxic Profiling of Annotated Libraries Using Quantitative High-Throughput Screening (AID 1296008); details: Five cell lines viability, CellTiter-Glo ATP luminescence, 48-72 h; max response: active compounds read low; as to max response: % is scaled to controls: 0 for no effect and ±100 for the full control effect
Outline: (§1)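 Cytotoxicity was measured as CellTiter-Glo ATP luminescence, read after 10 min at room temperature. Compound treatment of the cells lasted 48 or 72 hr at 37 degrees Celsius in a qHTS format.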

KB-3-1 = assay: as above; details: Five cell lines viability, CellTiter-Glo ATP luminescence, 48-72 h; max response: active compounds read low
Outline: as §1

NIH3T3 = assay: as above; details: Five cell lines viability, CellTiter-Glo ATP luminescence, 48-72 h; max response: active compounds read low
Outline: as §1

HACAT [2] = assay: qHTS assay to identify novel small-molecules to repurpose for Merkel cell carcinoma treatment (AID 1296009); details: MCC and control cell lines, CellTiter-Glo viability, 72 h; series mostly up to 44.8 µM
Outline: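 Cell viability, measured as CellTiter-Glo luminescence, was normalized between DMSO and no-cell wells. The cells had been exposed to 8- or 11-point compound dilutions for 72 hr at 37 degree celsius.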
Also: nearly all actives have a fitted effect of over 60% in size.

CC(C)c1cccc2c(-c3ccccc3)cc(-c3ccc(-c4ccc(C(=O)O)cc4)[nH]3)nc12
inactive: outcome (HaCat [1]) | max response (KB-3-1) -3.11% | max response (NIH3T3) -3.94% | Potency (HACAT [2])

Oc1ccc2nc(CN3CCC(Cc4ccccc4F)CC3)[nH]c2c1
inactive: outcome (HaCat [1]) | max response (KB-3-1) -7.21% | max response (NIH3T3) -12% | Potency (HACAT [2])

Cc1cc(OCc2nc(-c3ccccc3Cl)cs2)ccc1OCC(=O)O
inactive: outcome (HaCat [1]) | outcome (KB-3-1) | max response (NIH3T3) 4.72% | Potency (HACAT [2])

COc1cc(C(=O)OC[C@H]2O[C@@H](Oc3ccccc3/C=C/C(=O)O)[C@H](O)[C@@H](O)[C@@H]2O)cc(OC)c1OC
inactive: outcome (HaCat [1]) | max response (KB-3-1) 5.09% | max response (NIH3T3) 0.074% | Potency (HACAT [2])

C[C@@H]1CCN(C(=O)N2CCCC2)C[C@@H]1N(C)c1ncnc2[nH]ccc12
inactive: outcome (HaCat [1]) | max response (KB-3-1) 6.14% | max response (NIH3T3) -9.02% | Potency (HACAT [2])

CC(C)c1cc(C(=O)N2CC[C@H](NC(=O)C3CC3)C2)n[nH]1
inactive: outcome (HaCat [1]) | max response (KB-3-1) -1.18% | max response (NIH3T3) -25.5% | Potency (HACAT [2])

O=C(O)C1CN(Cc2ccc(-c3nc4cc(Cc5ccccc5F)ccc4s3)c(F)c2)C1
inactive: outcome (HaCat [1]) | max response (KB-3-1) -5.18% | max response (NIH3T3) 3.31% | outcome (HACAT [2]) inactive [at 9.27 µM]

CCOC(=O)c1cc(C#N)c(N2CCC(C(=O)NS(=O)(=O)Cc3ccccc3)CC2)nc1C
inactive: max response (HaCat [1]) 2.62% | outcome (KB-3-1) | max response (NIH3T3) 4.98%

O=S(=O)(c1ccccc1)c1cnc2c(N3CCNCC3)cccc2c1
inactive: outcome (HaCat [1]) | max response (KB-3-1) 0.14% | max response (NIH3T3) -14.1% | Potency (HACAT [2])

CC12CCC(OC3OC(CO)C(O)C(OC4OC(CO)C(O)C(O)C4O)C3O)CC1=CCC1C2CCC2(C)/C(=C3/COC(=O)C3)CCC12O (stereo not drawn)
inactive: outcome (HaCat [1]) | max response (KB-3-1) -7.93% | max response (NIH3T3) -3.87% | Potency (HACAT [2])

C=C(C(=O)O)[C@H]1C[C@]2(C)[C@@H](O)CC[C@]23O[C@H]1C[C@@H]3C
inactive: outcome (HaCat [1]) | outcome (KB-3-1) | max response (NIH3T3) -13.7% | Potency (HACAT [2])

Cc1noc(=O)c2ccc(NC(=O)C(O)(CC(C)(C)c3cccc4c3OCC4)C(F)(F)F)cc12 (stereo not drawn)
inactive: outcome (HaCat [1]) | outcome (KB-3-1) | max response (NIH3T3) -1.29% | Potency (HACAT [2])

CC1(C)CCCC2(C)C1CC(=O)C13CC(CCC12)C(O)(CO)C3 (stereo not drawn)
inactive: outcome (HaCat [1]) | max response (KB-3-1) 8.26% | max response (NIH3T3) 2.51% | Potency (HACAT [2])

CN1C2CCC1CC(OC(=O)[C@H](CO)c1ccccc1)C2 (stereo partly drawn)
inactive: outcome (HaCat [1]) | max response (KB-3-1) -9.98% | max response (NIH3T3) -25.3% | Potency (HACAT [2])

CC1(C)CCC(C)(C)c2cc(C3(c4ccc(C(=O)O)cc4)OCCO3)ccc21
inactive: outcome (HaCat [1]) | max response (KB-3-1) 9.31% | max response (NIH3T3) -24.2% | Potency (HACAT [2])

O=C(O)CCCCCC[C@H]1C(=O)NC(=O)N1CC[C@@H](O)C1CCCCC1
inactive: outcome (HaCat [1]) | outcome (KB-3-1) | max response (NIH3T3) -5.35% | Potency (HACAT [2])

CC(C)=CCC/C(C)=C/CC/C(C)=C/COC1OC(COC2OCC(OC3OCC(O)C(O)C3O)C(O)C2O)C(O)C(OC2OC(C)C(OC3OC(C)C(OC4OCC(OC5OC(C)C(O)C(O)C5O)C(O)C4O)C(O)C3O)C(O)C2O)C1O (stereo not drawn)
inactive: outcome (HaCat [1]) | max response (KB-3-1) 6.01% | max response (NIH3T3) -0.843% | outcome (HACAT [2]) inactive [at 9.27 µM]

O=C(O[C@H]1[C@@H]2C=CO[C@@H](O[C@@H]3O[C@H](CO)[C@@H](O)[C@H](O)[C@H]3O)[C@@H]2[C@@]2(CO)O[C@@H]12)c1ccccc1
inactive: outcome (HaCat [1]) | outcome (KB-3-1) | max response (NIH3T3) -6.96% | Potency (HACAT [2])

C[C@@H]1O[C@@H](O[C@@H]2[C@@H](O)[C@H](O[C@H]3CC[C@@]4(C)C(CC[C@]5(C)C4CC=C4[C@@H]6CC(C)(C)CC[C@]6(C(=O)O[C@@H]6O[C@H](CO)[C@@H](O)[C@H](O)[C@H]6O)CC[C@]45C)C3(C)C)O[C@H](C(=O)O)[C@H]2O)[C@H](O)[C@H](O)[C@H]1O (stereo partly drawn)
inactive: outcome (HaCat [1]) | max response (KB-3-1) 4.23% | max response (NIH3T3) 4.82% | outcome (HACAT [2]) inactive [at 9.27 µM]

CN1CCN(C(=O)c2ccc3cc(CCNc4ncnc5ccc(C#N)cc45)ccc3c2)CC1
inactive: outcome (HaCat [1]) | max response (KB-3-1) -26.4% | max response (NIH3T3) -2.38% | Potency (HACAT [2])

C=CC1C(OC2OC(CO)C(O)C(O)C2O)OC=C(C(=O)OC)C1CC(=O)OCC1C(C)C(O)CC1C(CO)COC(=O)CC1C(C(=O)O)=COC(OC2OC(CO)C(O)C(O)C2O)/C1=C\C (stereo not drawn)
inactive: outcome (HaCat [1]) | outcome (KB-3-1) | max response (NIH3T3) -19.3% | outcome (HACAT [2]) inactive [at 9.27 µM]

Source: PubChem BioAssay (NCATS)
